This is an account of results in the supplement of paper PMC6522484.

± gives the standard deviation of the averaged measurements.

For test [1], the system named is DLD1. Put plainly: cell viability (CellTiter-Glo) relative to plate median (fraction of plate median); higher = more viable cells. The settings on record: 5 µM; treatment time 24 h; reporter: 7TFP. Summed up:
(§1)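 Per-well firefly luciferase or CellTiterGlo luminescence, normalised to the plate median, is what is reported. It was measured in colorectal cancer cells with stable lentiviral TCF/Wnt firefly luciferase reporters after a 24 h treatment with library compounds at a final 5 µM. The mean of two independent replicates is given.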
In general terms: Cellular ATP, detected with luciferase, serves as a proxy for viable cell number.

A further test deals with HCT116. The test is described as above. Particulars: 5 µM; treatment time 24 h; reporter: TCF4/Wnt. Summed up:
as §1

Test [2] concerns SW480. The description is as above. Particulars: 5 µM; treatment time 24 h; reporter: 7TFP. Summed up: as §1
Test [3] deals with DLD1. Put plainly: TCF/Wnt firefly luciferase reporter signal relative to plate median (fraction of plate median); higher = higher Wnt reporter signal. The settings on record: 5 µM; treatment time 24 h; reporter: 7TFP. Summed up: as §1
(Reporter assays use an easily measured gene product as a stand-in for the process of interest.)

In test [4] the test system is SW480. The test is described as above. Particulars: 5 µM; treatment time 24 h; reporter: 7TFP. Summed up: as §1

In the case of `CO[C@H]1O[C@H](CO)C(O[C@@H]2OC(C(=O)O)[C@@H](O[C@H]3O[C@H](COS(=O)(=O)O)C(O[C@@H]4OC(C(=O)O)[C@@H](O[C@H]5O[C@H](CO)C(O[C@@H]6OC(C(=O)O)[C@@H](O[C@H]7O[C@H](COS(=O)(=O)O)C(O[C@@H]8OC(C(=O)O)=C[C@H](O)C8OS(=O)(=O)O)[C@H](O)[C@H]7NC(C)=O)[C@H](O)[C@H]6O)[C@H](O)[C@H]5NC(C)=O)[C@H](O)[C@H]4O)[C@H](O)[C@H]3NC(C)=O)[C@H](O)[C@H]2O)[C@H](O)[C@H]1NC(C)=O` (stereo not given in full), the cell viability in the test with DLD1 [1] came out at 0.988 ± 0.032; in the test on HCT116 it was 1.05 ± 0.1; with SW480 [2], 1.025 ± 0.0071. For the same compound, the “TCF/Wnt firefly luciferase reporter signal” value with DLD1 [3] came out at 0.977 ± 0.2; with SW480 [4] it was 0.98 ± 0.043.
`Nc1ccc(S(=O)(=O)NC(=O)c2ccccc2)cc1`: the cell viability in the test with DLD1 [1] was found to be 1.07 ± 0.12; with HCT116, 0.954 ± 0.12; with SW480 [2], 1.11 ± 0.064. The “TCF/Wnt firefly luciferase reporter signal” value in the test on DLD1 [3] was 0.875 ± 0.15; in the test on SW480 [4], 1.02 ± 0.014.
With `CCN(CC)CCOc1ccc(C(=C(Cl)c2ccccc2)c2ccccc2)cc1`, the cell viability with DLD1 [1] is 0.983 ± 0.019; in the test with HCT116 it was 0.971 ± 0.041; with SW480 [2], 0.939 ± 0.073. The “TCF/Wnt firefly luciferase reporter signal” value with DLD1 [3] amounted to 0.914 ± 0.028; in the test with SW480 [4] it was 1.01 ± 0.27.
The matching figures for `CC(C)CCC[C@@H](C)[C@H]1CC[C@H]2[C@@H]3CC[C@@H]4C[C@H](O)CC[C@]4(C)[C@H]3CC[C@]12C`: 1.06 ± 0.028, 1.01 ± 0.033, 1.02 ± 0.076, 0.985 ± 0.036 and 1.03 ± 0.07.
Take `COc1cc(O)c2c(c1)C(=O)c1cc(C)cc(O)c1C2=O`: the cell viability is 0.973 ± 0.017 with DLD1 [1], 0.979 ± 0.016 in the test on HCT116 and 1.01 ± 0.12 with SW480 [2]. In addition, the “TCF/Wnt firefly luciferase reporter signal” value with DLD1 [3] was 0.949 ± 0.015; with SW480 [4], 1.09 ± 0.057.
As to `Nc1ccn([C@@H]2O[C@H](CO)[C@@H](O)[C@H]2O)c(=O)n1`, the cell viability in the test on DLD1 [1] was 0.977 ± 0.033; in the test on HCT116, 1.06 ± 0.057; in the test on SW480 [2] it was 1.06 ± 0.028. The “TCF/Wnt firefly luciferase reporter signal” value is 1.16 ± 0.064 in the test with DLD1 [3] and 1.05 ± 0.057 in the test on SW480 [4].
For the compound `CC(c1cc2ccccc2s1)N(O)C(N)=O` (stereo not given), the values for the cell viability in the test with DLD1 [1], in the test on HCT116 and with SW480 [2] were 1.03 ± 0.067, 1.02 ± 0.057 and 1.05 ± 0.035, respectively. Also, the “TCF/Wnt firefly luciferase reporter signal” value is 1.13 ± 0.014 in the test on DLD1 [3] and 0.946 ± 0.074 in the test on SW480 [4].
Taken in the same sequence, the figures for `Cc1cc(C(C)(C)C)c(O)c(C(C)(C)C)c1` were 0.926 ± 0.054, 0.925 ± 0.057, 1.004 ± 0.0092, 1.04 ± 0.09 and 0.969 ± 0.011.
Taken in the same sequence, the figures for `Nc1ccc(S(=O)(=O)Nc2ncccn2)cc1` were 0.92 ± 0.032, 1.04 ± 0.069, 0.9685 ± 0.0021, 1.05 ± 0.14 and 1.01 ± 0.083.
The matching figures for `CCn1cc(C(=O)O)c(=O)c2cc(F)c(N3CCNC(C)C3)c(F)c21` (stereo not given): 0.971 ± 0.056, 1.05 ± 0.057, 0.98 ± 0.012, 1.13 ± 0.057 and 0.997 ± 0.061.
Consider `CCCCCCCC/C=C/CCCCCCCCOP(=O)([O-])OCC[N+](C)(C)C`, for which the cell viability in the test on DLD1 [1] worked out at 0.984 ± 0.052; with HCT116, 0.886 ± 0.2; in the test with SW480 [2] it was 1.02 ± 0.03. The results for the “TCF/Wnt firefly luciferase reporter signal” value with DLD1 [3] and in the test on SW480 [4] were 0.986 ± 0.034 and 0.982 ± 0.018, respectively.
For `CN(Cc1cc(Br)cc(Br)c1N)C1CCCCC1`, the figures for the cell viability in the test on DLD1 [1], with HCT116 and in the test on SW480 [2] were 0.975 ± 0.036, 1.04 ± 0.035 and 0.905 ± 0.052, respectively. Besides, the “TCF/Wnt firefly luciferase reporter signal” value with DLD1 [3] is 0.8435 ± 0.0035; in the test with SW480 [4], 0.867 ± 0.022.
The matching figures for `COc1ccc2[nH]c([S+]([O-])Cc3ncc(C)c(OC)c3C)nc2c1` (stereo not given): 0.971 ± 0.084, 1.01 ± 0.048, 0.978 ± 0.06, 1.09 ± 0.05 and 1.06 ± 0.11.
With `CC(=O)[C@@]1(O)CC[C@H]2[C@@H]3C[C@H](C)C4=CC(=O)C=C[C@]4(C)[C@@]3(F)[C@@H](O)C[C@@]21C`, the cell viability worked out at 1.07 ± 0.085 in the test on DLD1 [1], 1.03 in the test on HCT116 and 0.957 ± 0.044 in the test on SW480 [2]. The “TCF/Wnt firefly luciferase reporter signal” value in the test on DLD1 [3] came out at 0.985 ± 0.079; in the test on SW480 [4] it was 0.99 ± 0.057.
With `CC(=O)Oc1c(C)c(C)c2c(c1C)CCC(C)(CCCC(C)CCCC(C)CCCC(C)C)O2` (stereo not drawn) [alpha-TOCHOPHERYL ACETATE], the values for the cell viability with DLD1 [1], in the test on HCT116 and in the test on SW480 [2] were 1.06 ± 0.085, 1.02 ± 0.092 and 1.06 ± 0.014, respectively. Further, the “TCF/Wnt firefly luciferase reporter signal” value in the test on DLD1 [3] turned out to be 1.12 ± 0.18; in the test with SW480 [4] it was 1.09 ± 0.057.
The matching figures for `C/C=C/c1ccc(OC)cc1`: 1.07 ± 0.021, 0.987 ± 0.047, 1.03 ± 0.062, 0.925 ± 0.12 and 0.943 ± 0.0014.
Taken in the same sequence, the figures for `COC(=O)C[C@H]1C(C)(C)[C@@H](OC(C)=O)[C@@H]2CC3C4CC(=O)O[C@@H](c5ccoc5)[C@]4(C)CCC3[C@@]1(C)C2=O` (stereo not given in full) were 1.05 ± 0.042, 0.946 ± 0.011, 1.015 ± 0.0071, 0.966 ± 0.1 and 1.005 ± 0.0071.
`O=c1c(O)c(-c2ccc(O)c(O)c2)oc2cc(O)ccc12`: the cell viability in the test with DLD1 [1] came to 0.989 ± 0.073; with HCT116, 0.948 ± 0.028; with SW480 [2], 0.969 ± 0.019. The “TCF/Wnt firefly luciferase reporter signal” value was found to be 1.01 ± 0.097 with DLD1 [3] and 0.923 ± 0.11 in the test with SW480 [4].
For the compound `CN1CCC(=C2c3ccccc3CCc3sccc32)CC1`, the cell viability in the test on DLD1 [1] worked out at 1.07 ± 0.014; in the test on HCT116 it was 1.14 ± 0.17; in the test with SW480 [2] it was 1.1 ± 0.064. Moreover, the “TCF/Wnt firefly luciferase reporter signal” value in the test with DLD1 [3] worked out at 1.05 ± 0.11; in the test on SW480 [4] it was 0.934 ± 0.061.
Taken in the same sequence, the figures for `CCCCCCCCCCCCCCCC(=O)OC/C=C(C)/C=C/C=C(C)/C=C/C1=C(C)CCCC1(C)C` were 0.986 ± 0.048, 1.07 ± 0.035, 0.9965 ± 0.0021, 0.885 ± 0.1 and 1.01 ± 0.073.
Turning to `CC(=O)/C(=C\c1ccccc1)CC(=O)O`, the values for the cell viability with DLD1 [1], in the test on HCT116 and in the test on SW480 [2] were 0.984 ± 0.037, 1.03 ± 0.047 and 1 ± 0.05, respectively. Also, the “TCF/Wnt firefly luciferase reporter signal” value in the test with DLD1 [3] was 0.894 ± 0.0085; with SW480 [4], 0.996 ± 0.02.
For `C#C[C@]1(O)CC[C@H]2[C@@H]3CCC4=C(CCC(=O)C4)[C@H]3CC[C@@]21C`, the cell viability was 0.905 ± 0.022 in the test on DLD1 [1], 0.974 ± 0.14 in the test with HCT116 and 0.913 ± 0.014 in the test with SW480 [2]. Also, the figures for the “TCF/Wnt firefly luciferase reporter signal” value with DLD1 [3] and in the test with SW480 [4] were 1.07 ± 0.13 and 1.07 ± 0.057, respectively.
As for `CC(=O)OCC(COC(C)=O)OC(C)=O`, the cell viability with DLD1 [1] worked out at 0.905 ± 0.08; with HCT116 it was 0.962 ± 0.082; with SW480 [2], 0.948 ± 0.0099. Also, the “TCF/Wnt firefly luciferase reporter signal” value with DLD1 [3] worked out at 0.929 ± 0.079; in the test with SW480 [4] it was 1 ± 0.011.
Consider `C=CCc1ccc(O)c(OC)c1`, for which the cell viability stood at 0.978 ± 0.013 with DLD1 [1], 1.07 ± 0.16 in the test with HCT116 and 0.943 ± 0.063 in the test with SW480 [2]. For the same compound, the “TCF/Wnt firefly luciferase reporter signal” value in the test with DLD1 [3] came to 1.06 ± 0.12; in the test with SW480 [4] it was 1.09 ± 0.078.
The matching figures for `CCN(CCCc1ccccc1)CCCc1ccccc1`: 1 ± 0.22, 1.06 ± 0.021, 1.08 ± 0.035, 1 ± 0.036 and 0.916 ± 0.055.
The matching figures for `CCOC(=O)[C@H](CCc1ccccc1)N[C@H]1CCc2ccccc2N(CC(=O)O)C1=O`: 0.871 ± 0.1, 0.899 ± 0.068, 1.02 ± 0.067, 1.045 ± 0.0071 and 1.01.
